# Assay results reported in publication PMC10812921, “Transcriptional Coactivator BOB1 (OBF1, OCA-B) Modulates the Specificity of DNA Recognition by the POU-Domain Factors OCT1 and OCT2 in a Monomeric Configuration”.
# Tests used:
# POU1 (OCT1 POU domain) = POU1 (OCT1 POU domain) (human, UniProt P14859 260-458); experiment: EMSA-SELEX-seq; no BOB1; 20 mM Tris-HCl pH 7.6, 140 mM NaCl, 10% glycerol, 0.5 mM EDTA, 0.05% Triton X-100, 0.1 mg/mL BSA, 0.1 mg/mL poly(dI-dC), 5 mM DTT, room temperature, 20 min; high values mean tight binding; details: protein: recombinant; dsDNA, one strand shown
# How it was run: (§1)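 Binding preference is the percentage of sequenced 8-mers matching a motif pattern. Tagged POU-domain proteins expressed in E. coli BL21 were purified under denaturing conditions and renatured. For binding, 30 ng protein met 300 ng of a PCR-amplified double-stranded random 35-nt library, with or without 28 ng coactivator protein, in 20 μL Tris–HCl pH 7.6 binding buffer for 20 min at RT. Complex bands were cut from native 6% PAGE, eluted and PCR-amplified over four rounds, then Illumina-sequenced.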
# POU2 (OCT2 POU domain) = biological target: T1, POU2 (OCT2 POU domain) (human, UniProt P09086 175-386); experiment: as above; details: protein: recombinant; dsDNA, one strand shown
# T1 sequence: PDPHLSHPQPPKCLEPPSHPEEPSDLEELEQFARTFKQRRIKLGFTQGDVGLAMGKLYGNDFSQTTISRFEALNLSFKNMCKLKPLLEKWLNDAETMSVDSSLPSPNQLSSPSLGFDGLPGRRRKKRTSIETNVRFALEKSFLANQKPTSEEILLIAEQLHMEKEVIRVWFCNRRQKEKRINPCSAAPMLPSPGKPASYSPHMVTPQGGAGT
# How it was run: as §1
# [1] = biological target: POU1 (OCT1 POU domain);BOB1 (OBF1, OCA-B) (human;human, UniProt P14859;Q16633 260-458;1-256, |); experiment: EMSA-SELEX-seq; with BOB1 (ternary complex band); 20 mM Tris-HCl pH 7.6, 140 mM NaCl, 10% glycerol, 0.5 mM EDTA, 0.05% Triton X-100, 0.1 mg/mL BSA, 0.1 mg/mL poly(dI-dC), 5 mM DTT, room temperature, 20 min; high values mean tight binding; details: protein: recombinant;recombinant; copies: 1;1; dsDNA, one strand shown
# How it was run: as §1
# [2] = biological target: T2, POU2 (OCT2 POU domain);BOB1 (OBF1, OCA-B) (human;human, UniProt P09086;Q16633 175-386;1-256, |); experiment: as above; details: protein: recombinant;recombinant; copies: 1;1; dsDNA, one strand shown
# T2 sequence 1: T1 sequence
# T2 sequence 2: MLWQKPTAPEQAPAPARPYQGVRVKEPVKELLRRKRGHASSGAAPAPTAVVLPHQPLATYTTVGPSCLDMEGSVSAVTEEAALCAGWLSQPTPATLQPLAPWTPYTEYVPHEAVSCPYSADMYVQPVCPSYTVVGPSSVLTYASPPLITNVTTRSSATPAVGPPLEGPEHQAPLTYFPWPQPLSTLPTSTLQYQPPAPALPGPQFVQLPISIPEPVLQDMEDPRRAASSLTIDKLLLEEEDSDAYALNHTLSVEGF
# How it was run: as §1
# Chain of POU1 (OCT1 POU domain) (P14859 260-458): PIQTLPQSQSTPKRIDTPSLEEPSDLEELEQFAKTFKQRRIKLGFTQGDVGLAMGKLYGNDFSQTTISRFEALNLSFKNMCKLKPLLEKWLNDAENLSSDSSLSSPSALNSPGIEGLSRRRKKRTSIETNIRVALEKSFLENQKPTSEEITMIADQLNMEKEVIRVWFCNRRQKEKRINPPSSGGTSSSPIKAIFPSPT
Sequence,binding signal (POU1 (OCT1 POU domain)),binding signal (POU2 (OCT2 POU domain)),binding signal [1],binding signal [2]
AAGTTAAA,0.0858 % of ANNNNAAN 8-mers,0.0857 % of ANNNNAAN 8-mers,0.0901 % of ANNNNAAN 8-mers,0.071 % of ANNNNAAN 8-mers
ACTGAAAT,0.0522 % of ANNNNAAN 8-mers,0.0639 % of ANNNNAAN 8-mers,0.0472 % of ANNNNAAN 8-mers,0.0495 % of ANNNNAAN 8-mers
AGTCCAAT,0.0385 % of ANNNNAAN 8-mers,0.0466 % of ANNNNAAN 8-mers,0.0421 % of ANNNNAAN 8-mers,0.0371 % of ANNNNAAN 8-mers
ATAATAAT,0.273 % of ANNNNAAN 8-mers,0.353 % of ANNNNAAN 8-mers,0.11 % of ANNNNAAN 8-mers,0.143 % of ANNNNAAN 8-mers
ATGAGAAG,0.0709 % of ANNNNAAN 8-mers,0.088 % of ANNNNAAN 8-mers,0.0652 % of ANNNNAAN 8-mers,0.0553 % of ANNNNAAN 8-mers
AAGGAAAA,0.113 % of ANNNNAAN 8-mers,0.0955 % of ANNNNAAN 8-mers,0.17 % of ANNNNAAN 8-mers,0.0999 % of ANNNNAAN 8-mers
AGTGCAAG,0.0187 % of ANNNNAAN 8-mers,0.0311 % of ANNNNAAN 8-mers,0.0238 % of ANNNNAAN 8-mers,0.0264 % of ANNNNAAN 8-mers
ATAAGAAT,0.114 % of ANNNNAAN 8-mers,0.143 % of ANNNNAAN 8-mers,0.0886 % of ANNNNAAN 8-mers,0.0892 % of ANNNNAAN 8-mers
AGCCAAAA,0.0355 % of ANNNNAAN 8-mers,0.038 % of ANNNNAAN 8-mers,0.0499 % of ANNNNAAN 8-mers,0.0305 % of ANNNNAAN 8-mers
AGTCAAAG,0.116 % of ANNNNAAN 8-mers,0.0748 % of ANNNNAAN 8-mers,0.187 % of ANNNNAAN 8-mers,0.0966 % of ANNNNAAN 8-mers
ATACTAAC,0.0347 % of ANNNNAAN 8-mers,0.0293 % of ANNNNAAN 8-mers,0.0304 % of ANNNNAAN 8-mers,0.0396 % of ANNNNAAN 8-mers
ATTTTAAT,0.672 % of ANNNNAAN 8-mers,0.679 % of ANNNNAAN 8-mers,0.258 % of ANNNNAAN 8-mers,0.221 % of ANNNNAAN 8-mers
AGGGTAAA,0.0706 % of ANNNNAAN 8-mers,0.0857 % of ANNNNAAN 8-mers,0.0679 % of ANNNNAAN 8-mers,0.0966 % of ANNNNAAN 8-mers
AGCTGAAA,0.0267 % of ANNNNAAN 8-mers,0.0293 % of ANNNNAAN 8-mers,0.0261 % of ANNNNAAN 8-mers,0.0239 % of ANNNNAAN 8-mers
AACATAAC,0.0526 % of ANNNNAAN 8-mers,0.0506 % of ANNNNAAN 8-mers,0.0347 % of ANNNNAAN 8-mers,0.033 % of ANNNNAAN 8-mers
ATGTAAAT,3.45 % of ANNNNAAN 8-mers,2.89 % of ANNNNAAN 8-mers,2.3 % of ANNNNAAN 8-mers,3.57 % of ANNNNAAN 8-mers
AACTAAAG,0.024 % of ANNNNAAN 8-mers,0.0311 % of ANNNNAAN 8-mers,0.0293 % of ANNNNAAN 8-mers,0.0355 % of ANNNNAAN 8-mers
ACTCCAAG,0.0191 % of ANNNNAAN 8-mers,0.0196 % of ANNNNAAN 8-mers,0.0195 % of ANNNNAAN 8-mers,0.0124 % of ANNNNAAN 8-mers
ATGCCAAC,0.0225 % of ANNNNAAN 8-mers,0.0293 % of ANNNNAAN 8-mers,0.025 % of ANNNNAAN 8-mers,0.0124 % of ANNNNAAN 8-mers
AGTGAAAA,0.0698 % of ANNNNAAN 8-mers,0.0685 % of ANNNNAAN 8-mers,0.0956 % of ANNNNAAN 8-mers,0.0685 % of ANNNNAAN 8-mers
ACGGCAAT,0.0332 % of ANNNNAAN 8-mers,0.0368 % of ANNNNAAN 8-mers,0.0336 % of ANNNNAAN 8-mers,0.0289 % of ANNNNAAN 8-mers
ATTCGAAG,0.0564 % of ANNNNAAN 8-mers,0.0656 % of ANNNNAAN 8-mers,0.0464 % of ANNNNAAN 8-mers,0.0405 % of ANNNNAAN 8-mers
AGGACAAG,0.0263 % of ANNNNAAN 8-mers,0.0293 % of ANNNNAAN 8-mers,0.0297 % of ANNNNAAN 8-mers,0.0289 % of ANNNNAAN 8-mers
AATCCAAA,0.0507 % of ANNNNAAN 8-mers,0.0386 % of ANNNNAAN 8-mers,0.0726 % of ANNNNAAN 8-mers,0.0371 % of ANNNNAAN 8-mers
AGTTCAAG,0.0297 % of ANNNNAAN 8-mers,0.0276 % of ANNNNAAN 8-mers,0.0359 % of ANNNNAAN 8-mers,0.0314 % of ANNNNAAN 8-mers
AAGTCAAC,0.0256 % of ANNNNAAN 8-mers,0.0236 % of ANNNNAAN 8-mers,0.0308 % of ANNNNAAN 8-mers,0.0272 % of ANNNNAAN 8-mers
ACCGGAAA,0.0271 % of ANNNNAAN 8-mers,0.0236 % of ANNNNAAN 8-mers,0.0265 % of ANNNNAAN 8-mers,0.0281 % of ANNNNAAN 8-mers
AGCAAAAA,0.0831 % of ANNNNAAN 8-mers,0.0604 % of ANNNNAAN 8-mers,0.11 % of ANNNNAAN 8-mers,0.0644 % of ANNNNAAN 8-mers
AGGCCAAA,0.029 % of ANNNNAAN 8-mers,0.027 % of ANNNNAAN 8-mers,0.0242 % of ANNNNAAN 8-mers,0.0281 % of ANNNNAAN 8-mers
ACTCAAAC,0.0187 % of ANNNNAAN 8-mers,0.027 % of ANNNNAAN 8-mers,0.03 % of ANNNNAAN 8-mers,0.0149 % of ANNNNAAN 8-mers
